Results: the supplement of paper PMC6555819

tested on: VDR:RXRa (NR concentration 270 nM, RXRa partner concentration 90 nM); experiment: PBM binding z-score (relative to random genomic background probes); higher = stronger binding; sequences stand for … in GC…GCGATTGACAGCGTAGAATGAAGG
Method: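 Protein-binding microarray (Agilent 4x180K custom design, double-stranded 60-nt probes: 5' GC cap, 34-nt variable region, 24-nt constant primer region; full probe sequence given). Purified or IVT nuclear receptor:RXRα heterodimers (3:1 NR:RXRα, mostly 270:90 nM) or homodimers were incubated for 1 h in PBS with 2% milk and no ligand, then detected with Alexa488 antibodies. Fluorescence from o1-orientation probes (~5 replicates averaged) was converted to z-scores against 500 random hg19 background probes. Variable regions are seed direct-repeat (DR0–DR5) sites, all their single-nucleotide variants and half-site ablations.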

Compared with CCTAGCAGGCCAATCTGTGTCACTCAAGGCTTGA, ATCGAAAGCTCGAAGGTGAGTATACCCACCCGAA is lower in PBM binding z-score: -0.331 for the first, -0.463 for the second.

Compared with CGAACTAGGTCAGAACAGAACAGTGAAGGATGAT, ACAATGAGGTTAAGATCAGGGAAACAGAATACAT is higher in PBM binding z-score: -0.0419 for the first, 1.3 for the second.

First: ACTTATGGGTCAACGAGGTTATAGCACGCGTATA
Second: TCAAGTAGGTTACCAATGGGGCATTCAGCTTTCT
The PBM binding z-score of the first is higher: 7.43 for the first, 0.549 for the second.

First: GCAGACAGGTGAAAGGCAGGTAACTCAGGGTGGC
Second: CAAACTAGGTCAAAGGACAAAGTCGAGCCAACCA
The PBM binding z-score of the first is lower: -0.303 for the first, 1.96 for the second.

Going from GCTAGTTGGACAGTAAAAGGTCACACACCGGTCG to ACTAGTTGGTCAGCTGAGGTCAGACACAATTCGG, the PBM binding z-score falls from 3.84 to 3.07.

Going from GCTTTCGGGTCAAAGGTTATAGCATGAATAGAAT to TCGAGTAGGTTTCCAATGGGGCATTCAGCTTTCT, the PBM binding z-score falls from 5.79 to -0.464.

Compared with TCTGTTAGTTGAAGGGCAACCGACGAGTCCGTTT, GGAACGAGGGCATTTGAGTTGATAGCATGGCGAT is higher in PBM binding z-score: 0.902 for the first, 4.22 for the second.

First: CCTTACGGGTGACTGACAGGTTATAGCATTTGGA
Second: AGAATGAGGTTACCAAAGATCTGGGAAACGCTTG
The PBM binding z-score of the first is lower: 0.132 for the first, 0.954 for the second.

Going from CCAACTAGGTCAAGGACAGTGAATCTCCGCACGC to AGAACGAGCGCAATGAGTTGATAGCACGGGTGGC, the PBM binding z-score falls from 1.16 to -0.0491.

First: CCTTACGGGTCACTGCCAGGTTATAGCATTTGGA
Second: CGAACTAGGTCAGAACAGGACAGTCAAGGATGAT
The PBM binding z-score of the first is higher: 3.73 for the first, 0.754 for the second.

Going from CGTCCAAGGTCAGGGAGGTCAGTGAATGCCGAGT to CCTTAAGGGTCACTGACAGGTTATAGCATTTGGA, the PBM binding z-score falls from 7.3 to 5.

Going from AGAACGAGGGCGCGCTGAGTTGATAGCAGAGTAG to CGAACTAGGTCAGTGACAGGACAGTGAATAGTAA, the PBM binding z-score rises from 0.589 to 0.664.

First: ATACCAAGGTGATCGTGAGGTCGTTGAAACTAAC
Second: TCTTGTAGATAAATAGAGGTTAAGAAAGTGCGCT
The PBM binding z-score of the first is higher: 3.53 for the first, 1.87 for the second.

First: CGTCAAATTTCAAGGTAACGTAACAGAAAGCAGC
Second: TTACCAAAGTGAGCTGAGGTCGTTGATCCAACTC
The PBM binding z-score of the first is lower: 0.0191 for the first, 1.84 for the second.

Going from CGAACTAGGTCAGAACAGGAAAGTGAAGGATGAT to TAATATAGGTAATACAGGTGAAAGTCGGCATCTA, the PBM binding z-score rises from 0.0955 to 0.659.

Compared with AGAATGAGGTTCCCAAAGATCAGGGAAACGCTTG, CAAACTAGGTCACGAAATGTCAAAGTCGAATGAC is higher in PBM binding z-score: -0.0526 for the first, 3.47 for the second.

First: AGTCACAGTTCATCTAGGTAACGTAAGATATGCT
Second: AGTCAAAGTTCATCTAGTTAACGTAAGATATGCT
The PBM binding z-score of the first is lower: 3.05 for the first, 4.86 for the second.

Compared with TCGAGTAGGTTACCAATGGGGCAGTCAGCTTTCT, GCAGACAGGTGAAACGCAGGTAACGCAGGGTGGC is lower in PBM binding z-score: -0.0931 for the first, -0.489 for the second.

Going from ATCGAAACGTCGAAGGTGAGTATACCCACCCGAA to GCTAGTTGGTCAGTGAAAGGTCACACACCGGTCG, the PBM binding z-score rises from -0.229 to 4.14.

First: AGAATGAGGTTAAGATCAGGGACACAGAATACAT
Second: TCGAGTAGGTTAATCGGGGCATTCAGCCAACATA
The PBM binding z-score of the first is lower: 1.93 for the first, 3.59 for the second.
